In PubChem BioAssay (NCATS):
Results filed as inconclusive are left out. Calls of active or inactive are those of the source. Calls come from the whole dose curve; as a rule, active = well fitted curve in the direction sought with a large enough effect; inconclusive = small, poorly fitted or top-dose-only effect, or another doubt; inactive = no such curve, though single readings can be large; an effect the other way counts as inactive or inconclusive.

Experiments:
[1] = qHTS of pediatric cancer cell lines to identify multiple opportunities for drug repurposing: Primary screen for SK-N-SH cells (AID 1347098);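 note: DMSO served as neutral control and bortezomib at 2.3 µM as positive control; nearly all actives have a fitted effect of over 65% in size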
How it was run: (§1)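 Cells (500-1,000/well) rested 5 h, then received compounds for 48 h; metabolically active cells were measured by CellTiter-Glo luminescence. Final concentrations spanned up to 46 µM (MIPE, 11-point) or 0.59 nM-46 µM (NPC, 8-point) in primary screens, 11-point in follow-ups.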

[2] = qHTS of pediatric cancer cell lines to identify multiple opportunities for drug repurposing: Primary screen for NB1643 cells (AID 1347099); note: nearly all actives have a fitted effect of over 50% in size
How it was run: (§2)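 Plated cells (500-1,000 per well, growth media) were allowed to settle for 5 hours, treated with compound dilutions for 48 hours, then lysed with CellTiter-Glo for 15 min at room temperature before luminescence reading.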

[3] = qHTS of pediatric cancer cell lines to identify multiple opportunities for drug repurposing: Primary screen for LAN-5 cells (AID 1347100)
How it was run: (§3)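 Viability after 48 h compound treatment at 37C, 500-1,000 cells/well, read as ATP luminescence with CellTiter-Glo. Primary screens used 11-point (MIPE, 0.78 nM-46 µM) or 8-point (NPC, 0.59 nM-46 µM) final concentrations; follow-up screens used 11-point dilutions.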

[4] = qHTS of pediatric cancer cell lines to identify multiple opportunities for drug repurposing: Primary screen for BT-12 cells (AID 1347101); note: nearly all actives have a fitted effect of over 25% in size
How it was run: as §1

[5] = qHTS of pediatric cancer cell lines to identify multiple opportunities for drug repurposing: Primary screen for Rh18 cells (AID 1347102); note: nearly all actives have a fitted effect of over 65% in size
How it was run: as §3

[6] = qHTS of pediatric cancer cell lines to identify multiple opportunities for drug repurposing: Primary screen for OHS-50 cells (AID 1347103); note: nearly all actives have a fitted effect of over 40% in size
How it was run: as §1

[7] = qHTS of pediatric cancer cell lines to identify multiple opportunities for drug repurposing: Primary screen for RD cells (AID 1347104); note: nearly all actives have a fitted effect of over 55% in size
How it was run: as §2

[8] = qHTS of pediatric cancer cell lines to identify multiple opportunities for drug repurposing: Primary screen for MG 63 (6-TG R) cells (AID 1347105); note: nearly all actives have a fitted effect of over 50% in size
How it was run: as §2

[9] = qHTS of pediatric cancer cell lines to identify multiple opportunities for drug repurposing: Primary screen for control Hh wild type fibroblast cells (AID 1347106);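 note: series mostly up to about 46 µM; a drop in luminescence marks cytotoxicity and a rise apparent proliferation; nearly all actives have a fitted effect of over 55% in size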
How it was run: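 Cells (500-1,000/well) in growth media were settled 5 h at 37 degrees C, then given compounds for 48 h. Viability was read as CellTiter-Glo luminescence. Primary runs used MIPE at 11 points (0.78 nM-46 µM) and NPC at 8 points (0.59 nM-46 µM); follow-ups used 11 points.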

[10] = qHTS of pediatric cancer cell lines to identify multiple opportunities for drug repurposing: Primary screen for Rh30 cells (AID 1347107); note: series mostly up to about 46 µM; nearly all actives have a fitted effect of over 75% in size
How it was run: as §3

[11] = qHTS of pediatric cancer cell lines to identify multiple opportunities for drug repurposing: Primary screen for Rh41 cells (AID 1347108);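 note: series mostly up to about 46 µM; luminescence drop marks cytotoxic hits; nearly all actives have a fitted effect of over 70% in size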
How it was run: as §2

Measured: Potency

CN1C(=O)COc2c(C(=O)NC3CN4CCC3CC4)cc(Cl)cc21 (stereo unspecified)
inactive: all assays above

CCN[C@@H](C)Cc1cccc(C(F)(F)F)c1
not listed: [8]
inactive: all other assays above

COc1cccc([C@@]2(O)CCCC[C@@H]2CN(C)C)c1
inactive: all assays above

C#C[C@]1(O)CC[C@H]2[C@@H]3CCC4=CC(=O)CC[C@]4(C)[C@H]3CC[C@@]21C
inactive: all assays above

CCC1(c2ccc(N)cc2)CCC(=O)NC1=O (stereo unspecified)
not listed: [8]
inactive: all other assays above

Nc1ccccc1
inactive: all assays above

O=[N+]([O-])O[C@H]1CO[C@H]2[C@@H]1OC[C@H]2O[N+](=O)[O-]
inactive: all assays above

CN1C(=O)CCS(=O)(=O)C1c1ccc(Cl)cc1 (stereo unspecified)
inactive: all assays above

O=C(O)c1ccc(=O)[nH]c1
inactive: all assays above

CC(C)(N)Cc1ccccc1Cl
inactive: all assays above

Nc1ccc([As](=O)(O)O)cc1
inactive: all assays above

C=CCC1([C@H](C)CCC)C(=O)NC(=O)NC1=O
inactive: all assays above

[N-]=[N+]=CC(=O)OC[C@H](N)C(=O)O
inactive: all assays above

C=C(C)[C@H]1CN[C@H](C(=O)O)[C@H]1CC(=O)O
inactive: all assays above

CC(Cc1ccccc1)N(C)Cc1ccco1 (stereo unspecified)
inactive: all assays above

O=c1[nH]c2ccccc2n1C1CCNCC1
inactive: all assays above

COP(=S)(OC)Oc1ccc(S(=O)(=O)N(C)C)cc1
inactive: all assays above

c1ccc(N2CCNCC2)cc1
inactive: all assays above

CCC(C)C(C)(COC(N)=O)COC(N)=O (stereo unspecified)
not listed: [8]
inactive: all other assays above

Clc1cccc(SC2CCNCC2)n1
not listed: [8]
inactive: all other assays above

CC(C)(C)NCC(O)c1cc(Cl)c(N)c(C(F)(F)F)c1 (stereo unspecified)
not listed: [8]
inactive: all other assays above

CNCC(=O)c1ccc(O)c(O)c1
not listed: [8]
inactive: all other assays above

COC(=O)[C@@H](N)CCCN/C(N)=N/[N+](=O)[O-]
inactive: all assays above

CC(C(=O)c1ccccc1)N(C)C (stereo unspecified)
inactive: all assays above

Oc1ccc(Cl)cc1
not listed: [8]
inactive: all other assays above

CN1C(=O)NC(=O)C(C)(C2=CCCCC2)C1=O (stereo unspecified)
inactive: all assays above

O=C1OC(c2ccc(O)c(S(=O)(=O)O)c2)(c2ccc(O)c(S(=O)(=O)O)c2)c2c(Br)c(Br)c(Br)c(Br)c21
not listed: [8]
inactive: all other assays above

C[N+]1(CCF)[C@@H]2CC[C@H]1CC(OC(=O)C(O)(c1ccccc1)c1ccccc1)C2 (stereo partly specified)
inactive: all assays above

CCN(CCO)CCn1c(Cc2ccccc2)nc2c1c(=O)n(C)c(=O)n2C
not listed: [8]
inactive: all other assays above

CCCCC/C=C\C/C=C\C/C=C\C/C=C\CCCC(=O)NCC(=O)O
not listed: [8]
inactive: all other assays above

COc1cc(CC(C)N)cc(OC)c1OC (stereo unspecified)
not listed: [8]
inactive: all other assays above

c1ccc(CN2CCNCC2)cc1
not listed: [8]
inactive: all other assays above

NC1=NC(=O)C(c2ccccc2)O1 (stereo unspecified)
inactive: all assays above

C#CC(O)(C=CCl)CC (stereo unspecified)
inactive: all assays above

CC(C)NC(C)C
inactive: all assays above

CCN[C@@H](C)Cc1ccccc1
inactive: all assays above

NC(=O)c1cc([N+](=O)[O-])cc([N+](=O)[O-])c1
inactive: all assays above

NC(=O)CS(=O)C(c1ccccc1)c1ccccc1 (stereo unspecified)
inactive: all assays above

C=CCN1C[C@H](C)N([C@H](c2ccc(C(=O)N(CC)CC)cc2)c2cccc(OC)c2)C[C@H]1C
inactive: all assays above

CC(=O)NC1CCSC1=O (stereo unspecified)
not listed: [4] | [8]
inactive: all other assays above

CCOC(=O)CC(SP(=S)(OC)OC)C(=O)OCC (stereo unspecified)
not listed: [4]
inactive: all other assays above

CCC(CC)(CNC(=O)CCCO)c1cccc(OC)c1
not listed: [4]
inactive: all other assays above

C[C@]12CC[C@@H]3c4ccc(OC(=O)N(CCCl)CCCl)cc4CC[C@H]3[C@@H]1CC[C@@H]2OP(=O)(O)O
not listed: [4]
inactive: all other assays above

C[C@H]1[C@@H]2Cc3ccc(O)cc3[C@@]1(C)CCN2C
not listed: [6]
inactive: all other assays above

CCc1cc2c(s1)-n1c(C)nnc1CN=C2c1ccccc1Cl
not listed: [6]
inactive: all other assays above
